SSB-PriA inh = inhibitors of Klebsiella pneumoniae PriA binding to SSB C-terminal tail; AlphaScreen SSBct-PriA binding, biotinylated peptide; inhibition, % at 33 µM; actives 0.6% (n = 430,000); in the data active = inhibition mostly above about 37%, no sharp cut-off; inactive = mostly below about 20%
Anthrax LF inh2 = blocks Bacillus anthracis lethal factor protease | multiplex microsphere protease cleavage assay, LF | P15917 | actives 0.12% (n = 360,000) | inhibition, % at 10 µM | AID 588501
BoNT A protease = blocks Botulinum neurotoxin A light chain protease; AID 588499; inhibition, % at 10 µM; multiplex microsphere protease substrate cleavage, flow cytometry; actives 0.17% (n = 360,000)
BoNT F protease = BoNT F light chain protease inhibition; Multiplex microsphere protease cleavage assay, flow cytometry; AID 588497; actives 0.22% (n = 360,000); inhibition, % at 10 µM; in the data active = inhibition above about 35%, passing the limit was not always enough; inconclusive = no clear call, values can overlap the other calls
Autofluor counter = counter-screen for toxin protease inhibitors: compound fluorescence; compound autofluorescence counterscreen, microsphere flow cytometry; hits give high values; fluorescence intensity (no concentration beside the values); actives 3.1% (n = 360,000); in the data active = fluorescence intensity above about 16000; inconclusive = no clear call, values can overlap the other calls
A number is an active result; – = inactive; ? = inconclusive; · = not tested or not shown. This is a sample that favours compounds with a hit; in the whole collection about 3.1% have one here. Rule as the data show it, unless noted: active = inhibition above about 30%; inconclusive = no clear call, values can overlap the other calls; inactive = below that.

SMILES | SSB-PriA inh | Anthrax LF inh2 | BoNT A protease | BoNT F protease | Autofluor counter
O=C(Nc1ccccc1Cl)N1CCSc2ccccc21 | – | – | – | – | –
O=C(Nc1ccc2c(c1)OCO2)c1ccc(=O)n(Cc2cccc(F)c2)n1 | 17 | · | · | · | ·
CC1=CC(=C(C#N)c2nc3ccccc3s2)C=C(C)N1c1ccc(F)cc1 | – | – | 36.4 | – | –
COc1ccc(OC)c(C2=NOC(C(=O)Nc3cccc(C(C)=O)c3)C2)c1 (stereo unspecified) | – | – | – | – | 23110
CNC(=O)COC(=O)c1[nH]c(C)c(C(C)=O)c1C | – | – | ? | – | 16399
O=S(=O)(c1ccc2c(c1)CCO2)N1CC[C@H](c2ccc3c(c2)OCO3)C1 | – | · | · | · | ·
O=[N+]([O-])c1cc([N+](=O)[O-])c2ncccc2c1 | 63 | · | · | · | ·
O=c1[nH]cnc2c1sc(=S)n2-c1ccccc1 | – | – | – | – | 22624
Cc1ccc2nc(NC(=O)Cc3cccs3)sc2c1 | – | – | – | – | 21273
COc1cccc(OC)c1OCC(O)CN1CCN(CCO)CC1 (stereo unspecified) | – | · | · | · | ·
CN(Cc1ccccc1)c1ncnc2c1cnn2-c1ccccc1 | – | – | – | – | 22100
O=C(OCC(=O)N1CCc2ccccc21)c1ccncc1 | – | – | – | – | –
CO[C@@H](CNC(=O)c1ccccc1Br)c1ccccc1Cl | – | · | · | · | ·
CCn1nc(C)cc1C(=O)Nc1nnc(C2CCCCC2)o1 | – | · | · | · | ·
COc1cnc(-c2ccccn2)nc1OC | 112.0 | · | · | · | ·
Cn1nnnc1SCC(=O)Nc1ccccn1 | – | – | ? | – | 22271
CC(C)NC(=O)CCCCn1c(=O)c2ccccc2n(CC(=O)NCCc2ccc(Cl)cc2)c1=O | – | · | · | · | ·
COc1ccc(NC(=O)Nc2ccc(F)cc2F)c(C)c1 | – | – | ? | – | 21747
CCC(CC)C(=O)Nc1cccc(C(=O)NCCc2ccc(S(N)(=O)=O)cc2)c1 | – | – | – | – | 23028
CCOc1cc(NC(=O)C2CCCO2)c(OCC)cc1NC(C)=O (stereo unspecified) | – | – | – | – | 17626
O=C(Nc1ccccc1Cl)N1CCOC(c2ccc(C(F)(F)F)cc2)C1 (stereo unspecified) | – | · | · | · | ·
CCOC(=O)N1CCN(C(=O)CSCC(=O)Nc2nc(-c3ccc(Cl)s3)cs2)CC1 | – | – | – | – | 22328
O=C(NCc1ccccc1F)C1CCN(C(=O)NCc2ccccc2)CC1 | – | – | – | – | 17003
Cc1ccc(C(=O)Nc2ccc(S(=O)(=O)NCc3ccco3)cc2)cc1 | – | – | – | – | 21876
COCCNC(=O)CCc1nc2cccnc2n1Cc1ccc(OC)cc1 | – | – | – | – | –
SMILES | SSB-PriA inh | Anthrax LF inh2 | BoNT A protease | BoNT F protease | Autofluor counter
COc1ccc(-c2nc3cc(C)ccn3c2NCc2ccc3c(c2)OCO3)cc1 | 54.4 | – | – | – | –
Cc1ccc(OCC(=O)N(Cc2ccc(N(C)C)cc2)C2CCS(=O)(=O)C2)cc1C (stereo unspecified) | – | – | – | ? | –
O=C(NCc1ccc2c(c1)OCO2)c1ccc(=O)n(Cc2cccc(F)c2)n1 | – | · | · | · | ·
COc1ccccc1OCC(=O)NC[C@H](O)c1ccc2c(c1)CCO2 | – | · | · | · | ·
O=C(COc1ccc(Cl)cc1)NCC[C@@H](CCO)c1ccccc1 | – | · | · | · | ·
S=C1NCN(Cc2cccnc2)CN1 | – | ? | – | 35.0 | –
C=CCOC(=O)c1sc(NC(=O)c2ccco2)nc1C | – | – | – | – | 19408
O=C(NCCC(O)c1ccc2c(c1)OCO2)c1ccoc1 (stereo unspecified) | – | · | · | · | ·
COc1ccc(-c2ccc(-c3nnn(CC(C)=O)n3)cc2)cc1 | – | – | – | – | 22673
CCOc1ccc2nc(SCCOc3ccccc3)[nH]c2c1 | – | · | · | · | ·
O=C(Nc1ccc2c(c1)nc1n2CCOC1)C1CCCCC1 | – | – | – | – | –
O=C(NN=Cc1ccco1)c1cnccn1 | – | · | · | · | ·
CC(=O)c1c(C)n(CC(=O)NCc2ccc3c(c2)OCO3)c2ccccc12 | – | – | – | – | –
CN(C)c1ccc(CN(C(=O)COc2ccccc2)C2CCS(=O)(=O)C2)cc1 (stereo unspecified) | – | – | – | – | 16811
O=C(Nc1nc2c(s1)CN(C(=O)Cn1cccn1)CC2)c1ccoc1 | – | · | · | · | ·
O=C(NNC(=O)c1ccccn1)c1ccccn1 | 57.5 | · | · | · | ·

Screens deposited in PubChem by several laboratories.
